High-throughput results deposited in PubChem by National Center for Advancing Translational Sciences (NCATS).
This is one part of a sample in which hits are shown more often than they occur.
CXXC DNA block = MLL CXXC-DNA interaction inhibition | Q03164 | MLL-CXXC / FITC-HOXA9 DNA fluorescence polarization | Potency, µM (highest dose often 115 µM), inactives show at the highest dose activity change, negative = inhibition, hits mostly inhibitors | 0.037% of 290,000 active; active = well fitted inhibition curve with a large enough effect in the polarisation, with a control signal flat, not every such curve was filed as active; inconclusive = small, poorly fitted or top-dose-only effect, or effect the other way, or a change in a side signal; inactive = no such curve, though single readings can be large or run the other way; the % refers to the polarisation; note: potency is the fitted concentration of half-maximal effect
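Steps: dispense CXXC domain solution (7 uM) → pin compounds or unlabeled HOX-A9 DNA control → 5 min ambient → add FLSN-HOX-A9 solution (50 nM) → spin → 30 min ambient → fluorescence polarization. Tris pH 7.5/NaCl/DTT/BSA buffer.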
Menin-MLL FL inh = displaces fluorescein MLL peptide from human menin | Fluorescence polarization, fluorescein-MLL peptide displacement from menin | FP activity change, % at 61.4 µM | 290,000 tested, under 10 active; active = well fitted curve in the direction sought with a large enough effect in the polarisation, not every such curve was filed as active; inconclusive = small, poorly fitted or top-dose-only effect, or effect the other way, or a change in a side signal; inactive = no such curve, though single readings can be large or run the other way; the % refers to the polarisation; note: % of control where 0% means no effect
Menin MLL FP TR = displaces Texas Red mutant MLL peptide from human menin. O00255. Menin + Texas Red MLL mutant peptide, fluorescence polarization. Potency, µM (titrated, usually from 61.6 µM), for the others: top-dose FP activity change, negative = inhibition, hits mostly inhibitors. 0.23% of 270,000 active. AID 1768; active = well fitted inhibition curve with a large enough effect in the polarisation, with a control signal flat, not every such curve was filed as active; inconclusive = small, poorly fitted or top-dose-only effect, or effect the other way, or a change in a side signal; inactive = no such curve, though single readings can be large or run the other way; the % refers to the polarisation; note: potency is the fitted concentration of half-maximal effect; % of control where 0% means no effect
Target sequence (O00255 whole entry, looked up): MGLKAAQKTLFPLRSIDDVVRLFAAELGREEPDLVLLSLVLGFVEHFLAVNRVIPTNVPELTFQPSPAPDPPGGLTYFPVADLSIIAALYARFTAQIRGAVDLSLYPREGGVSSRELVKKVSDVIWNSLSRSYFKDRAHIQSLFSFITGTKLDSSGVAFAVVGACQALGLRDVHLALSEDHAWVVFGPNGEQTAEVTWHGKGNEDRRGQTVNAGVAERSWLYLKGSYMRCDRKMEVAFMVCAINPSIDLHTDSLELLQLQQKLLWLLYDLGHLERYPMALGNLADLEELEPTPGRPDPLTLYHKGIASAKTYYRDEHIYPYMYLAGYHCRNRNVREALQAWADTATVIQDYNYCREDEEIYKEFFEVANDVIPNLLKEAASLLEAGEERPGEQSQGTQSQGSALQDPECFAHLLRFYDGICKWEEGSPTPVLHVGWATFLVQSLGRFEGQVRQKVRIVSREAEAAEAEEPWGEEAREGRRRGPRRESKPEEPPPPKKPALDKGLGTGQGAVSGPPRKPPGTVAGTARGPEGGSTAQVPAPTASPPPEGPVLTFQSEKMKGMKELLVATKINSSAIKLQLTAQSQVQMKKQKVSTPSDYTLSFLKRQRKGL
CBFb RUNX1 block = blocks binding between human CBF-beta and RUNX1 | Q01196+Q13951 | AlphaScreen CBFb-His/RUNX1-biotin binding, biochemical | Potency, µM (doses to about 59.8 µM), without a hit: at the top dose activity, negative = inhibition, actives largely listed as inhibitors | 230,000 tested, under 10 active | AID 1477; note: % of control where 0% means no effect
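His-tagged CBF-beta and biotinylated RUNX1 (30 nM each) were premixed 20 min at room temperature, exposed to compound for 15 min, then given nickel-chelate and streptavidin AlphaScreen beads (50 ng each). After 90 min, AlphaScreen signal was read.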
Lamin A splicing = changes lamin A minigene splicing in HeLa cells | HeLa LMNA splicing GFP/RFP minigene ratio, 48 h | Potency, µM (highest dose often 46.1 µM), without a hit: at the top dose ratio change, negative = inhibition, usual class: inhibitors | 0.01% of 200,000 active; active = well fitted inhibition curve with a large enough effect in the signal ratio, with a control signal flat, not every such curve was filed as active; inconclusive = small, poorly fitted or top-dose-only effect, or effect the other way, or a change in a side signal; the % refers to the signal ratio; note: potency is the fitted concentration of half-maximal effect; % is set by controls: 0 for no effect and ±100 for the full control effect
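S3 HeLa cells stably expressing lamin A-EGFP splicing minigene plus DsRed2, 600 cells/well, 48 h compound exposure at 37C. Laser-scanning cytometry; analysed as GFP (500-530 nm)/RFP (575-640 nm) total intensity ratio; 0.5% DMSO vehicle.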
MLL CXXC Fl = disrupts human MLL CXXC domain binding to DNA; 70% of 200 active; MLL CXXC-DNA binding, fluorescein FP; shares compounds with CXXC DNA block; Potency, µM (highest dose often 345 µM), for inactives: at the top dose activity change, negative = inhibition, usual class: inhibitors; note: potency is the fitted concentration of half-maximal effect; nearly all actives have a fitted effect of over 80% in size
MLL CXXC TxRed = MLL CXXC-DNA interaction inhibition, Texas Red FP | Potency, µM (doses to about 345 µM), for the others: at the top dose activity change, negative = inhibition, actives largely listed as inhibitors | 40% of 200 active | shares compounds with CXXC DNA block | MLL CXXC-DNA binding, Texas Red fluorescence polarization | AID 624161; note: potency is the fitted concentration of half-maximal effect; % is set by controls: 0 for no effect and ±100 for the full control effect; nearly all actives have a fitted effect of over 75% in size
MLL CXXC HTRF = disrupts human MLL CXXC domain binding to DNA by HTRF; Potency, µM (doses to about 172 µM), for inactives: at the highest dose activity change, negative = inhibition, usual class: inhibitors; shares compounds with CXXC DNA block; AID 624162; 30% of 210 active; MLL CXXC-DNA binding, HTRF, biochemical; note: % is set by controls: 0 for no effect and ±100 for the full control effect; nearly all actives have a fitted effect of over 80% in size
Starred values were filed as active, the others as inactive; [ ] = another dose, or the depositor's remark. Unless noted, calls come from the whole dose curve; as a rule, active = well fitted curve in the direction sought with a large enough effect; inconclusive = small, poorly fitted or top-dose-only effect, or another doubt; inactive = no such curve, though single readings can be large; an effect the other way counts as inactive or inconclusive.

For CN1C(=O)C(=Cc2ccc(N3CCCCC3)o2)C(=O)N(C)C1=S the results were CXXC DNA block 84%, Menin-MLL FL inh inconclusive, Menin MLL FP TR 25µM*, CBFb RUNX1 block 5% and Lamin A splicing 18%.
O=C(Nc1ccc(F)cc1F)c1cccnc1Oc1cccc(C(F)(F)F)c1 was read as CXXC DNA block 1%, Menin-MLL FL inh -1, Menin MLL FP TR 32µM*, CBFb RUNX1 block 1% and Lamin A splicing 9%.
`Cc1cccc2c3c(ccc12)C1=C(C(=O)C3=O)[C@@H](C)CO1` gave Menin-MLL FL inh 0, Menin MLL FP TR inconclusive and CBFb RUNX1 block -22%.
For COc1ccc(CCN)cc1O the results were CXXC DNA block 9%, Menin-MLL FL inh -2, Menin MLL FP TR inconclusive, CBFb RUNX1 block -19% and Lamin A splicing inconclusive.
O=C1NC(=O)N(c2ccc3c(c2)OCO3)C(=O)/C1=C\c1ccc(-c2ccccc2C(=O)O)o1 was read as CXXC DNA block 14µM*, Menin-MLL FL inh 23, CBFb RUNX1 block inconclusive, Lamin A splicing -15%[46 µM], MLL CXXC Fl 14µM*, MLL CXXC TxRed 45µM* and MLL CXXC HTRF 19µM*.
Cc1cc(I)ccc1Nc1c(C(=O)NOCC2CC2)cc(F)c(F)c1F was read as Menin-MLL FL inh 0, Menin MLL FP TR inconclusive and CBFb RUNX1 block 20%.
`C[C@@H]1O[C@@H](O[C@H]2CC[C@@H](O[C@H]3[C@H](O)C[C@H](c4ccc5c(c4O)C(=O)C4=C(C5=O)[C@@]5(O)C(=O)C[C@](C)(O[C@H]6CC[C@H](O[C@H]7C=CC(=O)[C@H](C)O7)[C@H](C)O6)C[C@@]5(O)C=C4)O[C@@H]3C)O[C@H]2C)C=CC1=O` gave Menin-MLL FL inh -6, Menin MLL FP TR inconclusive and CBFb RUNX1 block -10%.
For O=C(O)c1cccc2c1NC(C(=O)O)C1CC(Sc3ccccc3[N+](=O)[O-])C(Cl)C21 (stereo unspecified) the results were CXXC DNA block 8%, Menin-MLL FL inh -12, Menin MLL FP TR 22µM*, CBFb RUNX1 block -4% and Lamin A splicing -11%.
For O=C1NC(=O)N(c2ccc3c(c2)OCO3)C(=O)/C1=C/c1ccc(N2CCCCC2)o1 the results were CXXC DNA block inconclusive, Menin-MLL FL inh inconclusive, Menin MLL FP TR -7%, CBFb RUNX1 block 1% and Lamin A splicing 15%.
Screening O=C(NC(=O)c1c(F)cccc1F)Nc1ccc(Cl)c(Oc2ncc(C(F)(F)F)cc2Cl)c1 returned CXXC DNA block 3%, Menin-MLL FL inh -3 and Menin MLL FP TR 4%.
`CCN(CC)c1ccc(C=C2C(=O)N(C)C(=S)N(C)C2=O)o1` gave CXXC DNA block 94%, Menin-MLL FL inh inconclusive, Menin MLL FP TR 8%, CBFb RUNX1 block -5% and Lamin A splicing -2%.
Screening CCCCOCCCn1c(N)c(C(=O)OCCOC)c2nc3ccccc3nc21 returned CXXC DNA block 28%, Menin-MLL FL inh 8, Menin MLL FP TR 28µM*, CBFb RUNX1 block 3% and Lamin A splicing 13%.
NCCc1cc(O)c(O)cc1O was read as CXXC DNA block 6%, Menin-MLL FL inh inconclusive and Menin MLL FP TR 40µM*.
`O=C(O)CCCCC1SCC2NC(=O)NC21` (stereo unspecified) gave CXXC DNA block 8%, Menin-MLL FL inh -2, Menin MLL FP TR 39%, CBFb RUNX1 block 1.8µM* and Lamin A splicing inconclusive.
